# Assay results taken from the supplement of paper PMC8728848.
# Shown is part of a subset that was picked to be rich in the strongest signals.
# Key:
# Experiment in all cases: glycan array binding signal (z-score within array); higher = stronger binding
# Conditions in all cases: glycan notation: IUPAC condensed, linker removed
# [1] = biological target: Gal(b1-4)GlcNAc(b1-3)Gal(b1-4)GlcNAc(b1-3)Gal(b1-4)GlcNAc(b1-3)Gal(b1-4)GlcNAc(b1-3)Gal(b1-4)GlcNAc(b1-2)[Gal(b1-4)GlcNAc(b1-3)Gal(b1-4)GlcNAc(b1-3)Gal(b1-4)GlcNAc(b1-3)Gal(b1-4)GlcNAc(b1-3)Gal(b1-4)GlcNAc(b1-6)]Man(a1-6)[Gal(b1-4)GlcNAc(b1-3)Gal(b1-4)GlcNAc(b1-3)Gal(b1-4)GlcNAc(b1-3)Gal(b1-4)GlcNAc(b1-3)Gal(b1-4)GlcNAc(b1-2)Man(a1-3)]Man(b1-4)GlcNAc(b1-4)[Fuc(a1-6)]GlcNAc
# How it was run: (§1)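 The Consortium for Functional Glycomics database supplied 3228 glycan arrays, of which those lacking an available protein sequence were dropped. The binding signal, a within-array Z-score, was averaged across arrays of the same protein sequence and across linkers. Negative scores can be read as non-binding.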
# Gal6S(b1-4)GlcNAc = biological target: Gal6S(b1-4)GlcNAc
# How it was run: as §1
# GalNAc(b1-3)GlcNAc = biological target: GalNAc(b1-3)GlcNAc
# How it was run: as §1
# Glc(a1-6)Glc(a1-6)Glc = biological target: Glc(a1-6)Glc(a1-6)Glc
# How it was run: as §1
# GlcA(b1-3)Gal = biological target: GlcA(b1-3)Gal
# How it was run: as §1
# [2] = biological target: GlcNAc(b1-3)Gal(b1-4)GlcNAc(b1-3)Gal(b1-4)GlcNAc(b1-3)Gal(b1-4)GlcNAc(b1-2)Man(a1-3)[GlcNAc(b1-3)Gal(b1-4)GlcNAc(b1-3)Gal(b1-4)GlcNAc(b1-3)Gal(b1-4)GlcNAc(b1-2)Man(a1-6)]Man(b1-4)GlcNAc(b1-4)GlcNAc
# How it was run: as §1
# Kdn(a2-3)Gal(b1-4)Glc = biological target: Kdn(a2-3)Gal(b1-4)Glc
# How it was run: as §1
# Man(a1-6)Man = biological target: Man(a1-6)Man
# How it was run: as §1
# Man(b1-4)GlcNAc = biological target: Man(b1-4)GlcNAc
# How it was run: as §1
# [3] = biological target: Neu5Ac(a2-3)Gal(b1-3)GalNAc
# How it was run: as §1
# [4] = biological target: Neu5Ac(a2-3)Gal(b1-3)[Neu5Ac(a2-6)]GalNAc
# How it was run: as §1
# [5] = biological target: Neu5Ac(a2-3)Gal(b1-3)]Neu5Ac(a2-3)Gal(b1-4)]GlcNAc
# How it was run: as §1
# [6] = biological target: Neu5Ac(a2-3)Gal(b1-4)GlcNAc(b1-2)Man(a1-3)[Neu5Ac(a2-3)Gal(b1-4)GlcNAc(b1-2)Man(a1-6)]Man(b1-4)GlcNAc(b1-4)GlcNAc
# How it was run: as §1
# [7] = biological target: Neu5Ac(a2-3)Gal6S(b1-4)GlcNAc
# How it was run: as §1
# [8] = biological target: Neu5Ac(a2-3)[GalNAc(b1-4)]Gal(b1-4)GlcNAc
# How it was run: as §1
# [9] = biological target: Neu5Ac(a2-6)Gal(b1-4)GlcNAc(b1-3)Gal(b1-3)GlcNAc
# How it was run: as §1
# [10] = biological target: Neu5Ac(a2-6)Gal(b1-4)GlcNAc(b1-3)Gal(b1-4)GlcNAc(b1-2)Man(a1-3)[Neu5Ac(a2-6)Gal(b1-4)GlcNAc(b1-3)Gal(b1-4)GlcNAc(b1-2)Man(a1-6)]GalNAc
# How it was run: as §1
# [11] = biological target: Neu5Ac(a2-6)Gal(b1-4)GlcNAc(b1-3)Gal(b1-4)GlcNAc(b1-3)GalNAc
# How it was run: as §1
# [12] = biological target: Neu5Ac(a2-8)Neu5Gc(a2-3)Gal(b1-4)GlcNAc
# How it was run: as §1
# Neu5Gc(a2-3)Gal(b1-4)Glc = biological target: Neu5Gc(a2-3)Gal(b1-4)Glc
# How it was run: as §1
# [13] = biological target: Neu5Gc(a2-3)Gal(b1-4)[Fuc(a1-3)]GlcNAc
# How it was run: as §1
# [14] = biological target: Neu5Gc(b2-6)Gal(b1-4)GlcNAc
# How it was run: as §1
binder,measurement,setting,value
PX9961H-bth-557-24-557 (Bacteroides thetaiotaomicron) (protein) EETRTEVEKKNYMNNAEEAKDVLLGVYRTNTLDAMYGYYLSILFNLGTDISQVEGSGNENFRIIPTNSFPTTQSEVQQTWAALYTGIYRANDFLERISNKIGSYTTTDKKLATLYIAEARALRGMFYFELVRRFGNVVLMTSTQMSNQNPATYVQSAPEKVYEYIEDDLLYACDILPYATDDQYRESNDYRFSKGAALGLLTKVYATWAGYPVKDESKWEAAAKTARILVESGKHGLLKDYEQLWKNTCNGTWDPTESLIEISFYSPTVSGNSDPVGRIGKWNGVKTTAIAGVRGSCAANVKVVHTFVLDWREDVSDIRRDLSIANYQYTDTKKSLWVAGASDTDESAAEKDADPTKAQKNKQNYTPAKWDIQKYVTTNSFINNDKSNVNWYFLRYADVLLLYAEALNEWKHGPDAEAYNAINAVRRRGYGNPSNTSACDLPQGLDETSFREAVRKERSYELSFEGHRRQDLIRWGIYYKTVQATAKELGYWWEGTGSPNYSVATYTEEGKHELFPIPQRDMDLCIQFNQNPKW,glycan array binding signal (z-score),[1],4.46
same,glycan array binding signal (z-score),Gal6S(b1-4)GlcNAc,-0.033
same,glycan array binding signal (z-score),GalNAc(b1-3)GlcNAc,-0.542
same,glycan array binding signal (z-score),Glc(a1-6)Glc(a1-6)Glc,-0.402
same,glycan array binding signal (z-score),GlcA(b1-3)Gal,-0.564
same,glycan array binding signal (z-score),[2],-0.299
same,glycan array binding signal (z-score),Kdn(a2-3)Gal(b1-4)Glc,-0.397
same,glycan array binding signal (z-score),Man(a1-6)Man,-0.064
same,glycan array binding signal (z-score),Man(b1-4)GlcNAc,-0.424
same,glycan array binding signal (z-score),[3],-0.207
same,glycan array binding signal (z-score),[4],-0.299
same,glycan array binding signal (z-score),[5],-0.127
same,glycan array binding signal (z-score),[6],-0.412
same,glycan array binding signal (z-score),[7],-0.532
same,glycan array binding signal (z-score),[8],-0.571
same,glycan array binding signal (z-score),[9],-0.166
same,glycan array binding signal (z-score),[10],0.218
same,glycan array binding signal (z-score),[11],-0.503
same,glycan array binding signal (z-score),[12],7.98
same,glycan array binding signal (z-score),Neu5Gc(a2-3)Gal(b1-4)Glc,-0.062
same,glycan array binding signal (z-score),[13],-0.313
same,glycan array binding signal (z-score),[14],-0.202
